Only some compounds are listed: those with a hit (about 7.4% of all), similar ones and a draw of the others.
SMN2 splice enh – enhancers of SMN2 splice variant expression. HEK293 SMN2-luciferase splicing reporter, luminescence, 30-36 h. hit rate 2.8% among 210,000. Potency, µM (series often up to 46.1 µM), without a hit: at the top dose activity change, positive = activation, hits mostly activators; further: % of control where 0% means no effect; nearly all actives have a fitted effect of over 55% in size
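HEK293 cells carry an SMN2 minigene-luciferase reporter in which exon 7 inclusion puts luciferase in frame. Cells were seeded at 2000 cells/well, attached for 10-12 hours, then exposed to compounds for 30-36 hours at 37C before ONE-Glo luminescence.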
NPC1 promoter act – activates the NPC1 promoter; Huh7 NPC1 promoter luciferase reporter, 24 h; hit rate 2.4% among 320,000; Potency, µM (highest dose often 9.22 µM), for the others: at the highest dose activation, usual class: activators; AID 485313; further: % of control where 0% means no effect; nearly all actives have a fitted effect of over 60% in size
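Quantitative HTS used a cell-based reporter: Huh7 cells stably bearing the NPC1 promoter upstream of luciferase were treated with compounds for 24 h, and promoter activation was read as luminescence.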
FLuc counter – inhibits or activates purified firefly luciferase, miR-21 counter-screen. P08659. purified FLuc, Km substrates, luminescence inhibition. Potency, µM (top dose mostly 57.5 µM), for the others: at the top dose activity change, negative = inhibition, actives largely listed as inhibitors. hit rate 6.9% among 360,000;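 further: plate controls were vehicle for no effect and reference inhibitor for full effect; nearly all actives have a fitted effect of over 55% in size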
Target sequence (P08659 whole entry, looked up): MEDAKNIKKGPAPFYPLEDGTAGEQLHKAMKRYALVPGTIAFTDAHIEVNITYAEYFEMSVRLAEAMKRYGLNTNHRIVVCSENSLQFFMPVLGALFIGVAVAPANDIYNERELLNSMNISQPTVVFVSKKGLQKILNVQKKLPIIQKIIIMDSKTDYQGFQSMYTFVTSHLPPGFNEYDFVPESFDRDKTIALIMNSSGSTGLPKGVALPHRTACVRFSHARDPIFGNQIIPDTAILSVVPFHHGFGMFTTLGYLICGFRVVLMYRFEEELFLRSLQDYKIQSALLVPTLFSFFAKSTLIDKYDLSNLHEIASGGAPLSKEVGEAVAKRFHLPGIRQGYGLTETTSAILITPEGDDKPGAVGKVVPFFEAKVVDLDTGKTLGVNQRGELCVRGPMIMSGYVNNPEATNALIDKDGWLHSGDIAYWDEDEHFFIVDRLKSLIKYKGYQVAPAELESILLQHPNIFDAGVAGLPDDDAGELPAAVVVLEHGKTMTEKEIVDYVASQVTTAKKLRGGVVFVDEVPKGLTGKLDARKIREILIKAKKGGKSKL
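Purified P. pyralis luciferase (10nM final) with 10uM D-luciferin and 10uM ATP (Km levels) in 50mM Tris acetate pH 7.5, 10mM Mg acetate, 0.01% Tween-20, 0.05% BSA; qHTS 6-point titration, ~60 µM downward; luminescence read.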
Rab9 prom act – Rab9 promoter activation; Huh7 Rab9 promoter-luciferase reporter, luminescence, 24 h; Potency, µM (highest dose often 9.22 µM), for the others: at the highest dose activation, negative = inhibition, usual class: activators; hit rate 2.8% among 320,000; AID 485297; further: % of control where 0% means no effect; nearly all actives have a fitted effect of over 60% in size
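Huh7 cells stably carrying a Rab9 promoter-luciferase reporter, 1500 cells per well in OP-MEM I with 10% FBS, treated with compound 24 hours at 37C. Luciferase activity read by luminescence after 10 minutes with Amplite reagent.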
ELG1 genotox – inducers of genotoxicity in HEK293T ELG1-luciferase cells. HEK293T ELG1-luciferase reporter, luminescence, 16 h. Potency, µM (top dose mostly 46 µM), for inactives: at the highest dose activity change, positive = activation, most hits filed as activators. hit rate 1.3% among 330,000. AID 504466; further: % of control where 0% means no effect; nearly all actives have a fitted effect of over 60% in size
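HEK293T cells expressing luciferase-tagged ELG1 were treated with compound or DMSO for 16 hr at 37°C. Luciferase activity was then read after 30 min with ONE-Glo at room temperature; rising signal flags genetic stress.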
Starred values were filed as active, the others as inactive; ? = inconclusive; nt = no result shown; [ ] = another dose, or the depositor's remark. The call rests on the fitted dose curve; in most records, active means well fitted curve in the direction sought with a large enough effect; inconclusive means small, poorly fitted or top-dose-only effect, or another doubt; inactive means no such curve, though single readings can be large; an effect the other way counts as inactive or inconclusive. Potency means the concentration at half of the fitted maximal effect.

SMILES	SMN2 splice enh	NPC1 promoter act	FLuc counter	Rab9 prom act	ELG1 genotox
COc1ccc(-c2cc(C(=O)NCC3CCCO3)c3cc(C(C)C)ccc3n2)cc1 (stereo not given)	nt	-2.0%	?	-0.7%	-1.2%[9.26 µM]
COc1cc(C2CC(=O)Nc3c2c(=O)n(C)c2ncnn32)cc(OC)c1OC (stereo not given)	4.1%	nt	2.0%	nt	nt
Cc1cccc(Cn2cc(C(=O)Nc3ccc(F)c(C(F)(F)F)c3)ccc2=O)c1	nt	nt	-3.1%	nt	nt
Nc1cc(-c2ccc(Cl)cc2)nn1-c1ccccc1	14.1µM*	3.16µM*	6.01µM*	3.16µM*	?
O=C(NCCc1ccccc1)Nc1cccc(Cl)c1	20.8%	?	16.9µM*	?	8.3%
O=S(=O)(c1ccccc1)N1CCC2(CC1)CN(c1ccccn1)C2	-44.3%	nt	nt	nt	nt
C/C(N)=C(/C#N)C(=O)CSc1nnc(-c2ccc(OC(F)F)cc2)o1	11.2µM*	1.41µM*	2.69µM*	1.26µM*	5.8µM*
O=C(Oc1ccc(-c2cnc3ccccc3n2)cc1)c1cccc([N+](=O)[O-])c1	31.6µM*	?	?	?	7.31µM*
CCCN(c1ccc(C(C)C)cc1)S(=O)(=O)c1ccc2c(c1)n(C)c(=O)c(=O)n2C	20.0%	nt	0.4%	nt	nt
CC(C)c1nnc(NC(=O)CCC(=O)Nc2ccccc2)s1	nt	-2.9%	0.6%	1.2%	-0.1%
CCN1CCN(c2ccc(NC(=O)c3ccc4c(c3)OCO4)cc2)CC1	15.8µM*	?	16.9µM*	?	9.2µM*
O=C(COc1ccccc1)n1nc(-c2ccc(Cl)cc2)nc1NCc1ccco1	15.8µM*	28.8%	?	?	20.6µM*
O=C(Nc1nc2ccc(SC(F)F)cc2s1)c1ccc(NS(=O)(=O)c2ccc(F)c(F)c2)cc1	-4.0%	13.4%	15.1µM*	24.7%	-2.8%
Cc1cccnc1Nc1nc(-c2ccc(O)c(O)c2)cs1	3.4%	1.4%	16.9µM*	?	5.17µM*
COc1ccc2cc(C(=O)Nc3ccccc3)sc(=O)c2c1OC	18.8%	-0.8%	7.7%	28.6%	16.3%
COC(=O)c1ccc(CSc2nccn2C)cc1	11.2µM*	18.4%	?	18.1%	13µM*
O=C(N/N=C/c1cccc(OC(=O)c2ccc3c(c2)OCO3)c1)c1cncc(Br)c1	15.8µM*	18.7%	-5.4%	?	12.7%
COc1ccc2c(c1)CC/C2=N\OC(=O)c1cccc(C)c1	10.7%	3.55µM*	1.51µM*	?	?
CN(C)c1ccc(CNC(=O)C2CCCN(S(=O)(=O)c3ccc4c(ccn4C)c3)C2)cc1 (stereo not given)	nt	nt	-0.2%	nt	nt
CCn1c(Oc2ccc(F)cc2F)nc2c1c(=O)n(C)c(=O)n2C	-1.8%	nt	-7.4%	nt	nt
CCCCOc1ccc(C(=O)Nc2sc3c(c2C(=O)OCC)CCCCC3)cc1	4.3%	nt	-4.3%	nt	nt
COc1cccc(NC(=O)Nc2ccc3snnc3c2)c1	19.2%	nt	16.9µM*	nt	nt
O=C(Nc1cccc(Cl)c1)c1cc(-c2ccco2)on1	nt	2.0%	2.69µM*	-1.7%	4.0%
COc1ccc(NC(=O)c2ccccc2NC(=O)C2CCCO2)cc1 (stereo not given)	20µM*	25.7%	-10.1%	?	?
Cc1ccc(COC(=O)c2ccc(-c3nnn(Cc4ccc(C)cc4)n3)cc2)cc1	-6.3%	nt	-0.6%	nt	nt
SMILES	SMN2 splice enh	NPC1 promoter act	FLuc counter	Rab9 prom act	ELG1 genotox
O=C(c1ccncc1)N1CCC[C@@]2(CCN(c3cccc(-c4ccccc4)c3)C2)C1	-43.9%	nt	nt	nt	nt
Cc1cn2c(=O)cc(COC(=O)c3ccc(NC(=O)c4ccc(C(C)(C)C)cc4)cc3)nc2s1	nt	nt	-18.1%	nt	nt
Clc1ccc(-c2csc(N3CCC(c4ccccc4)C3)n2)cc1 (stereo not given)	2.2%	3.55µM*	2.69µM*	3.55µM*	?
Cc1cccc(Cn2cc(S(=O)(=O)c3ccccc3)c(=O)c3cc(F)c(N4CCOCC4)cc32)c1	nt	nt	1.0%	nt	nt
COC(=O)c1sc(Nc2ccccc2)nc1C	23.6%	?	19µM*	?	?
O=C(CC1CC2CCC1C2)Nc1nc(-c2ccccn2)cs1 (stereo not given)	16.9%	28.1%	23.9µM*	3.98µM*	-4.7%
COc1ccc(-c2csc(Nc3ncccc3C)n2)cc1	2.24µM*	1.78µM*	5.36µM*	1.58µM*	?
COc1ccc(NC(=O)Cn2c(C)cc3ccccc3c2=O)c(OC)c1	-8.5%	nt	0.2%	nt	nt
Cc1cc2c(cc3c(SCC(=O)Nc4cccc(Cl)c4C)nnc(C)n32)o1	nt	nt	-4.8%	nt	nt
Cn1c(SCC(=O)Nc2ccc(N3CCOCC3)cc2)nnc1-c1ccccc1F	nt	7.4%	16.9µM*	11.6%	7.9%
COc1ccc(-c2cccc(C(=O)NCC(=O)O)c2)cc1	?	14.9%	13.5µM*	24.7%	?
COc1cccc(/C=N\NC(=O)c2ccc(Cn3cc(Br)c([N+](=O)[O-])n3)o2)c1O	nt	-33.3%	10.7µM*	-50.9%	11.7%
CC(C)CCNC(=O)Nc1ccc2c(c1)N(C)C(=O)c1ccccc1S2	nt	nt	-2.3%	nt	nt
Cn1c(=O)c(=O)n(C)c2cc(N3CCCC3)c(NC(=O)c3ccccc3Cl)cc21	6.2%	nt	-2.1%	nt	nt
COc1cccc(CNC(=O)CN2C(=O)CSc3c2c(C)nn3-c2ccccc2)c1	nt	nt	3.2%	nt	nt
Cn1ccnc1SCc1cn2cc(Br)ccc2n1	?	0.316µM*	3.79µM*	0.562µM*	?
COc1cccc(C(=O)CC2c3c(c(Br)c4c(c3OC)OCO4)CCN2C)c1 (stereo not given)	14.4%	nt	nt	nt	nt
Nc1ccccc1SCc1csc(-c2ccc(Cl)cc2)n1	-1.5%[9.22 µM]	?	13.5µM*	?	9.5%
Cc1ccc2cccc(NC(=O)c3ccc(-c4cccc(Cl)c4)o3)c2n1	-1.9%	nt	-4.7%	nt	nt
Fc1ccc(-n2ncc3c(N4CCN(c5ccccc5F)CC4)ncnc32)cc1	nt	nt	-4.0%	nt	nt
O=C(c1cc(-c2ccc(F)cc2)nc2ccccc12)N1CCN(C2CCS(=O)(=O)C2)CC1 (stereo not given)	nt	8.8%	9.53µM*	19.2%	-0.2%
COc1cc2c(cc1OC)CN(c1ccc([N+](=O)[O-])cc1Cl)CC2	-37.4%	-7.2%	-10.5%	-3.5%	9.8%
CCOC(=O)C1(Cc2cccc(OC)c2)CCCN(C(=O)c2ccc(OC)o2)C1 (stereo not given)	nt	?	12µM*	2.51µM*	?
CCc1nn(CC(=O)NCCc2ccc(Cl)cc2)c(=O)c2cc3ccccc3n12	20.1%	nt	-3.3%	nt	nt
CC(/C=N/NC(=O)c1cccc([N+](=O)[O-])c1)=C\c1ccccc1	-1.8%	?	-13.5%	21.1%	8.9%
Cc1cc(NC(=O)Nc2nnc(N3CCCCC3)s2)ccc1Br	nt	nt	2.3%	nt	nt
O=C(/C=C/c1ccco1)NC(=S)Nc1ccccn1	?	3.16µM*	13.5µM*	2.82µM*	14.7%
Cc1cc(C)cc(N(CC(=O)Nc2ccc(-c3nc4ccc(C)cc4s3)cc2)S(C)(=O)=O)c1	2.6%[1.84 µM]	?	5.36µM*	?	?
COCCn1c(COc2ccc(C)cc2)nc2ccccc21	6.9%	?	9.53µM*	?	10.8%

Assay outcomes from PubChem.
